Shown is part of a subset that was picked to be rich in hits.
TTR transcr act: TTR transcription activators in neuroblastoma reporter cells, primary screen, cell-based, luminescence, SH-SY5Y, TTR promoter Gaussia luciferase; 100% = recombinant luciferase protein wells; activation, % at 16.7 µM; actives 1.3% (n = 92,000);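 active = activation above the mean of all tested compounds plus 3 SD, cut at about 9.5% in these data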;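 note: cells exposed to compounds for one day before reading; 0% = median of all test compound wells on the plate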
TTR inh HuH7: TTR promoter reporter inhibitors in hepatoma cells, counter-screen for TTR transcription activator project, cell-based, luminescence, HuH7 hepatoma. AID 1117279, 2014. actives 4% (n = 1,100). inhibition, % at 16.7 µM. shares compounds with TTR transcr act. HuH7 TTR promoter-Gaussia luciferase reporter;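 active = average inhibition above the solvent-only control wells' mean plus 3 SD, cut at about 15% in these data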;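 note: 0% = cells with DMSO only and 100% = cells with inhibitor control FD; inhibitors lower well luminescence so higher value means more inhibition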
TTR up confirm: TTR transcription activators, retest, confirmation, cell-based, luminescence, SH-SY5Y, triplicate | 1,100 tested, under 10 active | shares compounds with TTR transcr act | activation, % at 16.7 µM | AID 1117280, 2014 | SHSY5Y TTR promoter Gaussia luciferase; 100% = purified Lucia enzyme wells, no cells;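 active = mean activation above a set limit taken from the earlier primary screen, cut at about 11% in these data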;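 note: 0% = DMSO-treated cells and 100% = recombinant Lucia luciferase without cells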
Active calls of the source: *.

SMILES	TTR transcr act	others
O=C(OCc1cn(Cc2cccc(C(F)(F)F)c2)nn1)N1CCOCC1	1
Cc1ccc(S(=O)(=O)n2c(N)nc3cc(C)c(C)cc32)cc1	2
COc1ccc(OC)c(NC(=O)C(=O)NNC(=O)COc2ccc(Br)cc2C)c1	43*	TTR inh HuH7=-9;TTR up confirm=0
CCCCn1nc2cc(C(=O)N[C@H](C)C3CCCCC3)ccc2c1OCC	12*	TTR inh HuH7=-6;TTR up confirm=0
O=C(CN1C(=O)CSc2ccc(S(=O)(=O)N3CCOCC3)cc21)NCc1c(F)cccc1Cl	0
CCOc1ccccc1NC(=O)c1cc(=O)[nH]c2ccc(S(=O)(=O)N3CCOCC3)cc12	1
CCn1c(=O)cc(OCC(=O)NCC2CCCO2)c2ccccc21 (stereo not given)	-2
CCN(CC)C(=O)C1=C(C)N(Cc2ccc(OC)cc2)C(=O)C(CC(=O)NCc2cccc3ccccc23)C1 (stereo not given)	2
Cn1c(=O)c2c(nc(N3CCN(C(=O)c4ccco4)CC3)n2CCSc2ncccn2)n(C)c1=O	-1
CCCCn1c(=O)n(Cc2cccc(F)c2)c(=O)c2c1ncn2Cc1ccco1	19*	TTR inh HuH7=-5;TTR up confirm=0
CCCCn1c(SCC(=O)N2CCc3ccccc32)nnc1-c1ccncc1	17*	TTR inh HuH7=-10;TTR up confirm=-1
COC(=O)[C@@]12C[C@@H](CC(=O)NCCc3ccccc3OC)C(=O)N(Cc3ccccc3)C1=CCC(C)(C)C2	2
C=CCCC(=O)N1CCCC(C(=O)c2cccc(OC)c2)C1 (stereo not given)	0
COc1cccc(C(C)(O)c2nc(-c3cccc(C#N)c3)cs2)c1 (stereo not given)	1
Cc1ccc(NC(=O)CSc2nnc(CN3CCOCC3)n2-c2ccccc2)cc1	-1
Cc1ccc(C(=O)NCCC(=O)Nc2ccccc2C)cc1	-1
O=C(c1ccccc1)N1CCN(C(=S)NCCc2ccccc2)CC1	-1
COc1ccc(CNC(=O)O[C@H]2CC[C@@]34CCCN3C(=O)CCC[C@H]4C2)cc1	2
O=C(CSc1ncnc2nc[nH]c12)c1ccc([N+](=O)[O-])cc1	29*	TTR inh HuH7=2;TTR up confirm=-1
C[C@H](CO)N1C[C@H](C)[C@@H](CN(C)C(=O)c2cc(-c3ccccc3)on2)OCc2cnnn2CCCC1=O	1
CCN1C(=O)[C@H]2[C@H]3CN=C(SCc4ccc(C)cc4)N3[C@@](Cc3ccccc3)(C(=O)OC)[C@H]2C1=O	24*	TTR inh HuH7=-2;TTR up confirm=3
O=C(Nc1ccc([N+](=O)[O-])cc1)NN1CCCCCC1	0
O=C(N[C@H]1CC[C@@H]2SC[C@@H](C(=O)O)N2C1=O)OCC1c2ccccc2-c2ccccc21	3
O=c1[nH][nH]c(=O)c(Cl)c1Cl	12*	TTR inh HuH7=-14;TTR up confirm=0
CCOCCn1c(CN2CCN(c3ccccc3)CC2)nc2c1c(=O)n(C)c(=O)n2C	2
SMILES	TTR transcr act	others
COc1ccc(CN2CCN(S(=O)(=O)c3ccccc3)CC2)c(OC)c1OC	17*	TTR inh HuH7=-14;TTR up confirm=-1
C[C@H](NC(=O)Cc1cccc2ccccc12)C(=O)N1CCOCC1	0
O=C(Cn1nc(-c2cccc(Cl)c2)ccc1=O)Nc1ccc(C(=O)NC2CC2)cc1	0
COC(=O)C[C@H]1CC[C@H]2[C@H](COc3ccc(NS(=O)(=O)c4cccc(OC)c4)cc3C(=O)N2C)O1	0
COc1ccc(CN2CCN(Cc3cccc(Oc4ccccc4)c3)CC2)c(OC)c1OC	-2
Cc1cccc(C(=O)NNS(=O)(=O)c2ccc(F)cc2)c1	-1
CC1(C)Oc2ccc3ccc(=O)oc3c2C[C@H]1O	2
O=C(CCCSc1nc2ccccc2[nH]1)Nc1ccccc1	0
Cn1c(=O)c2c(ncn2CC(=O)N2CCN(S(=O)(=O)c3ccc(F)cc3)CC2)n(C)c1=O	-1
COC(=O)[C@H](CCSC)NC(=O)NCc1ccc(S(N)(=O)=O)cc1	0
CC(C)Cn1c(SC(C)C(=O)Nc2ccc(N3CCOCC3)cc2)nc2ccccc21 (stereo not given)	-2
CCn1c(=O)n(CC)c2cc(N3CCCC3)c(NC(=O)c3ccccc3F)cc21	-1
CN(Cc1ccccc1)C(=O)c1cccc(NC(=O)Cc2ccc(NC(=O)C3CCN(C(=O)C4CCC4)CC3)cc2)c1	-5
C[C@@H]1COc2cc(Br)ccc2S(=O)(=O)N1Cc1cn(CC2CCCCC2)nn1	-2
COc1ccc(C(c2nnnn2Cc2ccccc2)N2CCN(C(=O)c3ccco3)CC2)cc1 (stereo not given)	-4
CC1Cc2ccccc2N1C(=O)CSc1nnnn1C (stereo not given)	6
COC(=O)Cn1c(=NC(=O)c2ccc(OC)c(OC)c2)sc2cc(OC)ccc21	12*	TTR inh HuH7=-2;TTR up confirm=0
CCOc1cc(CNCCCN2CCOCC2)ccc1OCC(=O)NC(C)(C)C	1
Cc1cccnc1NC1(C(F)(F)F)N=C2SCCN2C1=O (stereo not given)	6
COc1cccc2cc(C(C)N(CCCN3CCOCC3)C(=S)Nc3c(C)cccc3C)oc12 (stereo not given)	1
CCOC(=O)c1c(C=O)c(C)n(Cc2ccc(Cl)cc2)c1C	-3
COc1ccc([C@@H]2CC=C(C(=O)O)[C@H](c3ccccc3F)N2S(=O)(=O)c2ccccc2C)cc1	14*	TTR inh HuH7=16*;TTR up confirm=-1
O=C(N/N=C/C=C/c1ccccc1)c1cc(C2CC2)[nH]n1	1
C[C@H](CO)N1C[C@H](C)[C@@H](CN(C)C(=O)c2ccc(F)cc2)Oc2cc(Br)ccc2S1(=O)=O	1
Cc1ccc(/C=N/NC(=O)c2ccc(NC(=O)c3ccccc3Cl)cc2)o1	-2
SMILES	TTR transcr act	others
COCC(=O)N1C[C@@H](C)[C@@H](OC)CN(C)C(=O)c2ccc(NC(=O)c3cnccn3)cc2OC[C@H]1C	2
O=C(CSc1nnc(CNC(=O)c2ccccc2)o1)NCc1ccc2c(c1)OCO2	17*	TTR inh HuH7=-16;TTR up confirm=0
COC[C@@H]1CCCN1c1cccc2c1S(=O)(=O)N1CC[C@H](C1)O2	0
CC(C)NC(=O)c1cc2n(n1)C(C(F)(F)F)CC(c1ccco1)N2 (stereo not given)	0
CCOC(=O)c1ccc(NC(=S)N2CCN(C)CC2)cc1	0
O=S(=O)(Nc1ccccn1)c1cnc(Cl)c(Br)c1	20*	TTR inh HuH7=-8;TTR up confirm=0
COc1ccccc1C(=O)NC1CCCCN(Cc2ccc(C)cc2)C1=O (stereo not given)	3
COc1oc(C(=O)NC2CCCCC2)c(-c2ccc(Cl)cc2)c1S(=O)(=O)c1ccccc1	2
C[C@H]1CN([C@@H](C)CO)S(=O)(=O)c2ccc(Br)cc2O[C@@H]1CN(C)C(=O)C1CCOCC1	24*	TTR inh HuH7=-8;TTR up confirm=1
Cn1c(CSc2nc3ccccc3s2)n[nH]c1=S	-2
CCc1nnc(NC(=O)CCC(=O)NCc2ccc(OC)cc2)s1	-1
O=C(Cc1ccc(Br)cc1)NCCc1ccc(F)cc1	-1

From PubChem BioAssay
